Source: PubChem BioAssay (NCATS)
Several values for one entry are separate records, joined by “and”; a condition that tells them apart may be missing. Equal values may be shown once. Results filed as inconclusive are left out. Values without a mark were called inactive. Activity calls are given as the source filed them. Calls follow the shape of the dose curve; as a rule, active = well fitted curve in the direction sought with a large enough effect; inconclusive = small, poorly fitted or top-dose-only effect, or another doubt; inactive = no such curve, though single readings can be large; an effect the other way counts as inactive or inconclusive.

Assays:
[1] = target: Cellular tumor antigen p53 (Homo sapiens) (UniProt P04637); assay: Primary qHTS for small molecule compounds that upregulate eGFP-tagged delta133p53alpha (in N-terminal) cells. (AID 2060322); conditions: NCI-H358 eGFP-delta133p53alpha fluorescence, 24 h; activation: hits give high values; also: nearly all actives have a fitted effect of over 75% in size; also: potency is read from the fitted curve at half-maximal effect;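 as to activation: cells pre-induced with doxycycline then dosed without doxycycline; 0% = DMSO vehicle and 100% = reference activator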
Chain of Cellular tumor antigen p53 (Homo sapiens) (P04637 whole entry, looked up): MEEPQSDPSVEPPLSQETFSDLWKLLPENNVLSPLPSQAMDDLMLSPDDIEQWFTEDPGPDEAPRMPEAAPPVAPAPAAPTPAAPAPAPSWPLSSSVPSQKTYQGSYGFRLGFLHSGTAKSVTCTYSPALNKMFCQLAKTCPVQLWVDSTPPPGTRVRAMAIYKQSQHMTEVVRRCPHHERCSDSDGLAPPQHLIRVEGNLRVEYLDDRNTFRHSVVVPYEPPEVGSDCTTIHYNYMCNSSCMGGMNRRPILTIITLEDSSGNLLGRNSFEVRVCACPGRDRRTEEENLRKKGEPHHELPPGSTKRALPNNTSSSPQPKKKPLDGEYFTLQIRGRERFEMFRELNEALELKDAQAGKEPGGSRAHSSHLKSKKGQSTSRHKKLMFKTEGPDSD
How it was run: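 NCI-H358 cells pre-induced 24 h with 10 ng/ml doxycycline for eGFP-delta133p53alpha, plated dox-free and exposed 24 h at 37C to titrated compounds. Fixed, Hoechst-stained; gated GFP peak intensity by laser scanning cytometry, normalized to DMSO (0%) and 57.5 uM 5-azacytidine (100%).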

[2] = target: Aldehyde dehydrogenase, mitochondrial (Homo sapiens) (UniProt P05091); assay: qHTS for Inhibitors of the Aldehyde Dehydrogenase Family (ALDH2) Primary screen (AID 2061308); conditions: ALDH2 enzyme inhibition qHTS, 1536-well; series mostly up to 56 µM;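 also: plate controls were vehicle for no effect and reference inhibitor for full effect; nearly all actives have a fitted effect of over 55% in size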
[3] = BET inhibitor-based combinations targeting novel dependencies in MECOM-rearranged (r) AML: SET-2 cell line (AID 2202231); conditions: SET-2 AML cells viability, CellTiter-Glo luminescence, 48 h; viability: hits give low values, concentration not given here; also: potency is read from the fitted curve at half-maximal effect; nearly all actives have a fitted effect of over 35% in size
How it was run: (§1)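 Cells were plated at 500 per well and exposed to an 11-point dose series of each drug for 48 hr. Viability was measured by CellTiter-Glo luminescence, normalized to DMSO and empty-well controls, and summarized as AUC and per-cell-line Z-AUC.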

[4] = BET inhibitor-based combinations targeting novel dependencies in MECOM-rearranged (r) AML: OCI-AML3 cell line (AID 2202232); conditions: CellTiter-Glo luminescence, 48 h; Potency: OCI-AML3 viability; series mostly up to 46 µM; also: potency is read from the fitted curve at half-maximal effect; nearly all actives have a fitted effect of over 35% in size
How it was run: as §1

[5] = BET inhibitor-based combinations targeting novel dependencies in MECOM-rearranged (r) AML: MV-4-11 cell line (AID 2202233); conditions: MV-4-11 AML viability, CellTiter-Glo luminescence, 48 h; series mostly up to 46 µM; also: potency is read from the fitted curve at half-maximal effect; nearly all actives have a fitted effect of over 45% in size
How it was run: (§2)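 Activity is given as area under the curve and as Z-AUC, mean-centred within each cell line. It comes from 11-point dose curves normalized to DMSO and empty wells. CellTiter-Glo luminescence was read after 48 hr drug exposure of 500 cells/well.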

[6] = BET inhibitor-based combinations targeting novel dependencies in MECOM-rearranged (r) AML: HNT-34 cell line (AID 2202234); conditions: HNT-34 AML viability, CellTiter-Glo luminescence, 48 h; series mostly up to 46 µM; also: potency is read from the fitted curve at half-maximal effect; nearly all actives have a fitted effect of over 35% in size
How it was run: as §2

[7] = BET inhibitor-based combinations targeting novel dependencies in MECOM-rearranged (r) AML: UCSD-AML1 cell line (AID 2202235); conditions: UCSD-AML1 AML cells viability, CellTiter-Glo, 48 h; series mostly up to 46 µM; also: potency is read from the fitted curve at half-maximal effect; nearly all actives have a fitted effect of over 40% in size
How it was run: as §2

[8] = BET inhibitor-based combinations targeting novel dependencies in MECOM-rearranged (r) AML: AML-191 cell line (AID 2202236; also: potency is read from the fitted curve at half-maximal effect; nearly all actives have a fitted effect of over 35% in size); conditions: AML-191 viability, CellTiter-Glo luminescence, 48 h; series mostly up to 46 µM
How it was run: as §1

[9] = BET inhibitor-based combinations targeting novel dependencies in MECOM-rearranged (r) AML: AML-194 cell line (AID 2202237; also: potency is read from the fitted curve at half-maximal effect; nearly all actives have a fitted effect of over 40% in size); conditions: AML-194 (MECOM-r AML) viability, CellTiter-Glo, 48 h; series mostly up to 46 µM
How it was run: as §1

[10] = target: Retinaldehyde dehydrogenase 3 (Homo sapiens) (UniProt P47895); assay: qHTS for Inhibitors of the Aldehyde Dehydrogenase Family (ALDH1A3) Primary screen (AID 2061315); conditions: ALDH inhibition qHTS; series mostly up to 56 µM;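 also: plate controls were DMSO vehicle for no effect and reference inhibitor for full effect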
[11] = target: Retinaldehyde dehydrogenase 3 (Homo sapiens) (UniProt P47895); assay: qHTS for Inhibitors of the Aldehyde Dehydrogenase Family (ALDH1A3) Confirmatory screens (AID 2061311); conditions: ALDH inhibition qHTS; series mostly up to 46 µM; also: potency is read from the fitted curve at half-maximal effect; nearly all actives have a fitted effect of over 60% in size
[12] = target: Aldehyde dehydrogenase 1A1 (Homo sapiens) (UniProt P00352); assay: qHTS for Inhibitors of the Aldehyde Dehydrogenase Family (ALDH1A1) Confirmatory screens (AID 2061316); conditions: ALDH inhibition qHTS; series mostly up to 47.3 µM; also: nearly all actives have a fitted effect of over 65% in size; also: potency is read from the fitted curve at half-maximal effect
[13] = target: Retinaldehyde dehydrogenase 3 (Homo sapiens) (UniProt P47895); assay: qHTS for Inhibitors of the Aldehyde Dehydrogenase Family (ALDH1A3) Validation screen (AID 2061312); conditions: ALDH1A3 enzyme inhibition qHTS validation, fluorescence; series mostly up to 84.7 µM; also: nearly all actives have a fitted effect of over 45% in size; also: potency is read from the fitted curve at half-maximal effect
[14] = target: Retinal dehydrogenase 2 (Homo sapiens) (UniProt O94788); assay: qHTS for Inhibitors of the Aldehyde Dehydrogenase Family (ALDH1A2) Confirmation screens (AID 2061314); conditions: ALDH1A2 enzyme inhibition qHTS confirmation; series mostly up to 45.9 µM; also: potency is read from the fitted curve at half-maximal effect; nearly all actives have a fitted effect of over 65% in size

With `COc1cc(N2CCC(N)CC2)ccc1Nc1ncc(Cl)c(-c2c[nH]c3ccccc23)n1` the Potency [1] was 26.9 µM (active), the Potency [2] was “inactive” and the Potency [3] was 18.6 µM (active). For the same compound, the Potency [4] was 5.9 µM (active), the Potency [5] was 0.0661 µM (active) and the Potency [6] was 1.32 µM (active). The Potency [7] was 1.48 µM (active), the Potency [8] was 8.33 µM (active) and the Potency [9] was 10.5 µM (active).
For `O=C(/C=C/c1cccc(S(=O)(=O)Nc2ccccc2)c1)NO`, the Potency [1] was 5.44 µM (active), the Potency [2] was “inactive” and the Potency [3] was 0.263 µM (active). The Potency [4] was 0.742 µM (active), the Potency [5] was 0.296 µM (active) and the Potency [6] was 0.934 µM (active). The Potency [7] was 0.742 µM (active), the Potency [8] was 0.934 µM (active) and the Potency [9] was 1.05 µM (active).
For `FC(F)c1nc2ccccc2n1-c1nc(N2CCOCC2)nc(N2CCOCC2)n1`, the activation [1] was 43.2% and 24.1%, the Potency [2] was “inactive” and the Potency [3] was 3.72 µM (active). The Potency [4] was 0.235 µM (active) and the Potency [5] was 0.209 µM (active).
For `COc1cc(N2CCN(C(C)=O)CC2)ccc1Nc1ncc(Cl)c(Nc2ccc(N3CCN(C(C)=O)CC3)cc2OC)n1`, the activation [1] was -5.36%, the Potency [2] was “inactive” and the Potency [5] was 0.934 µM (active). The Potency [6] was 6.61 µM (active) and the Potency [7] was 4.17 µM (active).
With `CCCS(=O)c1ccc2nc(NC(=O)OC)[nH]c2c1` (configuration not stated) the activation [1] was -21.8% and -4.96%, the Potency [2] was “inactive” and the Potency [4] was 26.3 µM (active). For the same compound, the Potency [5] was 23.5 µM (active), the Potency [6] was 13.2 µM (active) and the Potency [8] was 8.33 µM (active). The Potency [9] was 11.8 µM (active).
With `COc1c(Cl)cc2c([nH]c3cnccc32)c1NC(=O)c1cccnc1C` the activation [1] was 16.3%, the Potency [2] was “inactive” and the Potency [10] was “inactive”. The Potency [8] was 20.9 µM (active) and the Potency [9] was 23.5 µM (active).
With `CNC(=O)c1ccccc1Nc1nc(Nc2ccc(N3CCOCC3)cc2OC)ncc1Cl` the Potency [1] was 3.06 µM (active) and 21.3 µM (active), the Potency [2] was “inactive” and the Potency [3] was 16.6 µM (active). For the same compound, the Potency [4] was 0.833 µM (active), the Potency [5] was 0.263 µM (active) and the Potency [6] was 1.32 µM (active). The Potency [7] was 2.35 µM (active).
With `C=CC(=O)Nc1cccc(Oc2nc(Nc3ccc(N4CCN(C)CC4)cc3OC)ncc2Cl)c1` the Potency [1] was 19.3 µM (active) and 30.1 µM (active), the Potency [2] was “inactive” and the Potency [3] was 20.9 µM (active). For the same compound, the Potency [4] was 10.5 µM (active), the Potency [5] was 4.68 µM (active) and the Potency [6] was 9.34 µM (active). The Potency [8] was 14.8 µM (active) and the Potency [9] was 16.6 µM (active).
In the case of `CN(C)Cc1c(C(=O)NCCOc2ccc(C(=O)NO)cc2)oc2ccccc12`, the Potency [1] was 21.7 µM (active), the Potency [2] was “inactive” and the Potency [3] was 0.662 µM (active). The Potency [4] was 0.59 µM (active), the Potency [5] was 0.263 µM (active) and the Potency [7] was 0.662 µM (active). The Potency [8] was 0.742 µM (active) and the Potency [9] was 0.934 µM (active).
In the case of `CCOc1cc(N2CCC(O)CC2)ccc1Nc1ncc2c(n1)N(C1CCCC1)CCC(=O)N2C`, the activation [1] was 4.33%, the Potency [11] was 20.1 µM (active) and the Potency [12] was “inactive”.
In the case of `NC1(c2ccc(-c3nc4ccn5c(=O)[nH]nc5c4cc3-c3ccccc3)cc2)CCC1`, the activation [1] was 26.3% and 14.1% and 3.82%, the Potency [2] was “inactive” and the Potency [3] was 20.9 µM (active). The Potency [4] was 16.6 µM (active), the Potency [5] was 13.2 µM (active) and the Potency [6] was 7.42 µM (active). For the same compound, the Potency [7] was 14.8 µM (active), the Potency [8] was 18.6 µM (active) and the Potency [9] was 18.6 µM (active).
For `Cc1cc(O)cc(Oc2cc(C)c(C(=O)O)c(O)c2)c1`, the activation [1] was -7.63%, the Potency [11] was 22.5 µM (active) and the Potency [12] was 17.9 µM (active).
With `Cn1nc(-c2ccc(C(F)(F)F)cc2)nc2c(=O)n(C)c(=O)nc1-2` the Potency [1] was 4.78 µM (active) and the Potency [13] was 2.51 µM (active).
For `Cc1ccc([N+](=O)[O-])cc1S(=O)(=O)N(C)/N=C/c1cnc2ccc(Br)cn12`, the Potency [1] was 0.213 µM (active), the Potency [2] was “inactive” and the Potency [3] was 0.166 µM (active). For the same compound, the Potency [4] was 0.235 µM (active), the Potency [5] was 0.0417 µM (active) and the Potency [6] was 0.166 µM (active). The Potency [7] was 0.166 µM (active), the Potency [8] was 0.166 µM (active) and the Potency [9] was 0.186 µM (active).
In the case of `COc1cc(O)c2c(c1)/C=C/C[C@H](O)[C@H](O)C(=O)/C=C\C[C@H](C)OC2=O`, the Potency [1] was 10.7 µM (active), the Potency [11] was 5.04 µM (active) and the Potency [14] was 5.04 µM (active).
For `c1ccc(C(NCc2cccnc2)(c2ccccc2)c2ccccc2)cc1`, the activation [1] was -2.89% and the Potency [13] was “inactive”.
For `Cc1c(CN2CCN(S(C)(=O)=O)CC2)sc2c(N3CCOCC3)nc(-c3cnc(N)nc3)nc12`, the activation [1] was -10.7%, the Potency [2] was “inactive” and the Potency [4] was 0.59 µM (active). The Potency [6] was 1.66 µM (active) and the Potency [7] was 0.186 µM (active).
In the case of `C/C=C/C=C/C(CC(=O)O)Nc1ccc(C=O)cc1` (configuration not stated), the activation [1] was -13.7%, the Potency [11] was 12.7 µM (active) and the Potency [10] was “inactive”. The Potency [12] was 2.01 µM (active).
For `N#C/C(=C\c1ccc(O)c(O)c1)C(=O)Nc1ccccc1`, the activation [1] was -12.1% and the Potency [11] was 2.25 µM (active).
With `O=c1[nH]nc(OCCCc2ccc(Cl)cc2)c(NCc2cccnc2)c1Br` the activation [1] was -4.06% and -19.1%, the Potency [2] was “inactive” and the Potency [10] was “inactive”. For the same compound, the Potency [9] was 20.9 µM (active).
With `CC(C)(Cc1nc(-c2ccc(O)cn2)no1)C(=O)NC1=C(C(=O)O)CCCC1` the activation [1] was 2.86% and the Potency [10] was “inactive”.
With `O=C(NN1CCCCC1)c1nn(-c2ccc(Cl)cc2Cl)c(-c2ccc(C#Cc3ccc(C(F)(F)F)cc3)s2)c1CNS(=O)(=O)N1CCCC1` the activation [1] was -21% and the Potency [10] was “inactive”.
For `O=C(O)c1cc(I)ccc1NC(=O)[C@H](Cc1ccccc1)NCc1ccccc1`, the activation [1] was -19.7% and the Potency [10] was “inactive”.
With `S=c1[nH]c(-c2ccccc2)cn1-c1ccccc1` the activation [1] was -21.8% and the Potency [13] was “inactive”.
